Hits are enriched below; roughly 17% of the tested compounds scored in any of these assays.
HT1080 IDH1KD tx: qHTS for induction of synthetic lethality in tumor cells producing 2HG: qHTS for the HT-1080-IDH1KD cell line | Potency, µM (highest dose often 46.1 µM), usual class: cytotoxic | HT-1080 IDH1 knockdown viability, ATP luminescence, 48 h | 360,000 tested, 2% active | AID 686971, 2013
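IDH1KD HT-1080 cells, 750/well, RPMI + 5% FBS; compound pinned after 2 h settling; 48 h, 37 °C; CellTiter-Glo luminescence; % activity normalised to DMSO and no-cell wells; curves fitted, classed by r2 and efficacy.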
DT40 TDP1 CPT: qHTS for Inhibitors of human tyrosyl-DNA phosphodiesterase 1 (TDP1): qHTS in cells in presence of CPT | chicken DT40 Tdp1-/-;hTDP1 cells + 20 nM CPT, ATP luminescence, 48 h | Potency, µM (titrated, usually from 46.2 µM), most hits filed as inhibitors | 420,000 tested, 12% active | AID 686979, 2013; note: nearly all actives have a fitted effect of over 55% in size
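Chicken DT40 Tdp1-/- cells stably complemented with human TDP1 were seeded at 400 cells/well in medium containing 20 nM camptothecin, exposed to pin-transferred compounds, and grown at 37 °C for at least 48 hr. Viability was read as ATP luminescence.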
HepG2 viability: qHTS for Inhibitors of TGF-b: Cytotox Counterscreen; Potency, µM (top dose mostly 46.1 µM), most hits filed as cytotoxic; 410,000 tested, 0.76% active; HepG2 CAGA-GFP viability, ATP luminescence, 18 h
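CellTiter-Glo luminescence gave cytotoxicity after 18 hours at 37 degrees C. The cells were HepG2 CAGA-GFP in 1% FBS DMEM, stimulated with 500 pg/mL TGF-beta after compound addition. %Activity was normalised to no-cell wells (complete cell-killing) and DMSO (no toxicity), and curves were fitted and classified.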
HT1080-NT tox: qHTS for induction of synthetic lethality in tumor cells producing 2HG: qHTS for the HT-1080-NT fibrosarcoma cell line; 360,000 tested, 1.6% active; HT-1080-NT fibrosarcoma viability, CellTiter-Glo ATP luminescence, 48 h; Potency, µM (titrated, usually from 46.1 µM), most hits filed as cytotoxic;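 note: NT is the 2HG producing partner of a matched IDH1 knockdown line; nearly all actives have a fitted effect of over 55% in size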
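Viability by CellTiter-Glo luminescence after 48 h compound exposure at 37C of HT-1080-NT cells (750/well, RPMI, 5% FBS). % activity scaled between DMSO wells and medium-only wells, then curve-fitted and categorized by curve class.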
TGFb inhibitor: qHTS for Inhibitors of TGF-b. Potency, µM (top dose mostly 46.1 µM), most hits filed as inhibitors. 410,000 tested, 1.2% active. HepG2 CAGA-GFP TGF-b/SMAD3 reporter, GFP fluorescence, 18 h; TGF-beta stimulated, 500 pg/mL final. AID 588855, 2011; note: nearly all actives have a fitted effect of over 65% in size
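HEPG2 CAGA-GFP cells (1000/well, DMEM with 1% FBS) were pre-incubated 2 h at 37 degrees C, given compound by pin tool, then stimulated with TGF-beta at 500 pg/mL final for 18 h before per-cell GFP fluorescence imaging.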
TDP1 cell noCPT: qHTS for Inhibitors of human tyrosyl-DNA phosphodiesterase 1 (TDP1): qHTS in cells in absence of CPT; DT40 Tdp1-/- hTDP1 cells, no CPT, ATP luminescence, 48 h; Potency, µM (top dose mostly 46.2 µM), usual class: inhibitors; 420,000 tested, 15% active; note: nearly all actives have a fitted effect of over 55% in size
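Readout: luminescence from CellTiter-Glo after 30 min in the dark at RT. Cells: DT40 Tdp1-/- with stable hTDP1, 400/well. Exposure: compounds alone, ≥48 hr, 37 °C.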
Hits are given with their value; . = inactive; ? = inconclusive; / = no result given; [ ] = remark or other dose. Calls come from the whole dose curve; as a rule, active = well fitted curve in the direction sought with a large enough effect; inconclusive = small, poorly fitted or top-dose-only effect, or another doubt; inactive = no such curve, though single readings can be large; an effect the other way counts as inactive or inconclusive.

SMILES	HT1080 IDH1KD tx	DT40 TDP1 CPT	HepG2 viability	HT1080-NT tox	TGFb inhibitor	TDP1 cell noCPT
CCOc1ccc(N(CC(=O)NCC2CCCO2)S(=O)(=O)c2ccc(SC)cc2)cc1 (stereo unspecified)	.	13µM	.	.	.	.
CCCn1cc(S(=O)(=O)c2ccc(Cl)cc2)c(=O)c2cc(OC)ccc21	.	16µM	.	.	.	23µM
Cn1cccc1Cc1nnc(SCC(=O)NCc2ccccc2)n1-c1ccc(F)cc1	.	16µM	.	.	.	?
Cc1ccc(-c2n[nH]c3c2C(c2cccc(O)c2)N(c2ccc(C(=O)O)cc2)C3=O)cc1 (stereo unspecified)	.	.	.	.	?	.
Cc1nc2cc(Oc3nc(NCCN(C)C)nc4ccsc34)ccc2s1	?	?	.	?	.	?
O=C(NC(=S)Nc1ccccc1Br)c1ccco1	.	.	.	.	.	?
Cc1ccn2cc(-c3cccc(S(=O)(=O)N4CCCC4)c3)nc2c1	.	18µM	.	.	.	23µM
Cc1ccc(S(=O)(=O)N2CCCCC2)cc1NC(=O)C1CC1	.	.	.	.	.	.
COc1ccccc1OCC(=O)NNc1c2ccccc2nc2ccccc12	.	?	.	.	?	18.4µM
CC(C)CN1CCC(C(=O)NC(c2ccc(F)cc2)c2ccc3ccccc3n2)CC1 (stereo unspecified)	.	?	.	.	.	23µM
O=C(CN1CCN(c2ccccc2O)CC1)Nc1ccc([N+](=O)[O-])cc1Br	.	?	.	.	.	23µM
CCc1nc2ccccc2nc1N1CCN(S(=O)(=O)c2ccc(Cl)cc2)CC1	.	.	.	.	.	?
COc1ccc(C2=NN(CC(=O)NCCc3ccccc3)C(=O)CC2)cc1	/	.	.	/	.	.
COc1ccc(C2CC(c3ccccc3)Oc3ccc(OC)cc32)cc1 (stereo unspecified)	/	/	.	/	.	/
CC1CCN(C(=O)CCNS(=O)(=O)c2ccc(Br)cc2)CC1	.	.	.	.[9.24 µM]	.	.
CCn1c(CC2C(=O)N(C)c3ccc(Br)cc32)nc2ccccc2c1=O (stereo unspecified)	/	5.17µM	.	/	?	1.46µM
CC1CC(C)CN(S(=O)(=O)c2ccc(C(=O)NCc3ccc4c(c3)OCO4)cc2)C1 (stereo unspecified)	.	16µM	.	.	.	?
COc1cccc(C(C)(O)c2nc(-c3ccccc3C)cs2)c1 (stereo unspecified)	?	?	.	?	?	?
O=C(NC1CCCC1)C(C1CC1)n1c(-c2ccccn2)nc2ccccc21 (stereo unspecified)	.	9.2µM	/	.	/	7.3µM
Cc1ccc(NC(=O)CSc2nc3ccccc3c3nc(CCn4c(C)nc5ccccc54)nn23)cc1F	/	8.2µM	.	/	.	9.2µM
CN1CCN(S(=O)(=O)c2ccc(NS(=O)(=O)c3ccccc3)cc2)CC1	.	.	.	.	.	.
Cc1cc(Nc2cccc([N+](=O)[O-])c2)c2ccccc2n1	?	?	.	.	.	?
COc1ccc(C(C)=O)cc1CSc1ccc(S(=O)(=O)N2CCCCC2)cn1	.	?	.	.	?	16µM
CC1CN(CC(=O)Nc2ccc(S(N)(=O)=O)cc2)CC(C)O1 (stereo unspecified)	.	.	.	.	.	.
COC(=O)c1ccc(Cl)c(NC(=O)CN(c2ccc(OC)cc2)S(=O)(=O)c2ccccc2)c1	.	?	.	.	.	?
SMILES	HT1080 IDH1KD tx	DT40 TDP1 CPT	HepG2 viability	HT1080-NT tox	TGFb inhibitor	TDP1 cell noCPT
CN(C)C(CNC(=O)c1cc(S(=O)(=O)N(C)c2ccc(F)cc2)ccc1Cl)c1cccs1 (stereo unspecified)	.	5.8µM	.	.	.	5.8µM
CCOC(=O)c1c(NC(=O)C2C3C=CC(C3)C2(C)C(=O)O)sc2c1CCCC2 (stereo unspecified)	.	13µM	.	.	.	18µM
COc1ccc(Cl)cc1S(=O)(=O)NCc1ccncc1	.	?	.	.	.	?
CCCCOc1ccc(C(=O)NCC(=O)NC2CCN(Cc3ccccc3)CC2)cc1	.	23µM	.	.	.	?
c1cc2c3c(cccc3c1)NC(c1ccc3c(c1)OCO3)N2	.	23µM	.	.	.	?
CN(CC(=O)NC1CC1)S(=O)(=O)c1ccc(F)cc1	.	.	.	.	.	.
NNC(=O)c1cccc(COc2ccc3c(c2)CCC3)c1	.	.	.	.	.	?
COc1ccc(C2CC(c3c(O)cc(C)oc3=O)=NCCS2)c(OC)c1 (stereo unspecified)	1.3µM	0.46µM	.	1.3µM	?	0.021µM
CCN(CC)S(=O)(=O)c1ccc(N/N=C(\C)c2ccncc2)nc1	.	23.1µM	.	.	.	?
NC1=NC(=O)/C(=C/c2ccccc2OCC(=O)Nc2ccc(F)cc2)S1	.	.	.	.	.	.
O=C(Nc1ccc([N+](=O)[O-])cc1)c1cn(-c2ccccc2)nc1-c1cc2ccccc2o1	.	8.2µM	.	.	.	10µM
COc1ccc2c(C)c(Cl)c(=O)oc2c1	.	.	.	.	.	.
Cc1cccc(-n2ccnc2SCC(=O)Nc2ccccc2C(F)(F)F)c1	/	?	.	/	.	?
C[C@H](CO)N1C[C@H](C)[C@@H](CN(C)C(=O)Nc2cccc(F)c2)Oc2ncc(Br)cc2C1=O	.	.	.	.	.	.
Cc1ccc(Nc2nc3ccccc3c3nnc(C)n23)c(C)c1	/	12µM	.	/	.	8.2µM
Cc1csc(CN(C)C(=O)CC2C(=O)NCCN2Cc2ccc(F)cc2Cl)n1 (stereo unspecified)	.	.	.	.	.	.
COc1ccccc1N(C)C(=O)c1cc(S(=O)(=O)N2CCCC2)cn1C	.	.	.	.	.	.
